# Reference: the supplement of paper PMC12819154, “High-throughput peptide-centric local stability assay extends protein–ligand identification to membrane proteins, tissues and bacteria” (Nature Structural & Molecular Biology, 2025)
# Compound: Nc1ncnc2c1ncn2[C@@H]1O[C@H](COP(=O)(O)OP(=O)(O)OP(=O)(O)O)[C@@H](O)[C@H]1O [adenosine 5'-triphosphate]
# Experiment: log2 fold change of tryptic peptide abundance, ligand vs vehicle (limited proteolysis) (log2 ratio); higher = more trypsin-susceptible (destabilized)
# Details: ligand concentration: 5 mM; sample: E. coli desalted lysate; replicate design: treated before aliquoting
# Description: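 HT-PELSA: desalted E. coli K-12 BW25113 lysate (with 12 mM MgCl2) incubated with 5 mM ATP (pH 7) or water for 30 min at 25 C, then a 4 min trypsin pulse at 22 C. Peptides were quantified by DIA-MS (4 replicates). Value is the peptide log2 fold change (treated/control); negative = stabilized. Scale: negative = ligand-stabilized region.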
# 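Note: lysate desalted by size exclusion to strip endogenous ATP, peptide intensities built from DIA-NN precursor signals, and peptides missing any value discarded before comparison.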
row,Target,log2 fold change
1,"UniProt P13518 (peptide sequence: LYQKPAVTR, peptide start residue: 414)",0.793
2,"UniProt P06149 (peptide sequence: VRDIEADTPAR, peptide start residue: 232)",-1.35
3,"UniProt P76502 (peptide sequence: VLVSPFLR, peptide start residue: 48)",0.397
4,"UniProt P77202 (peptide sequence: TLNIIMGNK, peptide start residue: 240)",0.511
5,"UniProt P09030 (peptide sequence: CSFLPEER, peptide start residue: 177)",-1.54
6,"UniProt P37902 (peptide sequence: ALFKEPNDKALN, peptide start residue: 291)",1.12
7,"UniProt Q46802 (peptide sequence: GAFTGASANGK, peptide start residue: 347)",-0.841
8,"UniProt P10346 (peptide sequence: IAEDGNPQVLIKNPPSQR, peptide start residue: 214)",0.654
9,"UniProt P37692 (peptide sequence: AYVLPNSFK, peptide start residue: 84)",-1.08
10,"UniProt P51024 (peptide sequence: QLIEMNR, peptide start residue: 75)",-0.359
11,"UniProt P25519 (peptide sequence: IDRDEENKPNR, peptide start residue: 329)",-1.08
12,"UniProt P36995 (peptide sequence: VTFSIESGAK, peptide start residue: 51)",-0.289
